High-throughput results (PubChem BioAssay)
HP1b binding inh – inhibitors of HP1-beta chromodomain binding to methylated histone tails; P83916; hit rate 0.56% among 390,000; Potency, µM (highest dose often 114 µM), inactives show top-dose activity change, negative = inhibition, actives largely listed as inhibitors; AID 540317; AlphaScreen HP1-beta / biotin-H3K9me3 peptide binding; further: potency means the concentration at half of the fitted maximal effect; nearly all actives have a fitted effect of over 70% in size
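HP1-beta protein (50 nM final) preincubated 30 min at room temperature with biotinylated H3(1-18)K9me3 peptide (50 nM) in PBS pH 7.4, 0.01% Tween-20, then compound added for 30 min. AlphaScreen streptavidin donor/nickel chelate acceptor beads (10 ug/mL final), 30 min dark, luminescence read.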
JMJD2A Tudor – inhibitors of human JMJD2A Tudor domain. O75164. AlphaScreen JMJD2A-Tudor / H3K4me3 peptide binding. Potency, µM (highest dose often 114 µM), inactives show at the top dose activity change, negative = inhibition, hits mostly inhibitors. hit rate 4.4% among 390,000. AID 504339; further: potency means the concentration at half of the fitted maximal effect; on the % scale 0 is the no-effect control and ±100 the full control effect; nearly all actives have a fitted effect of over 50% in size
L3MBTL1 inh – blocks human L3MBTL1; Q9Y468; AlphaScreen L3MBTL1–H3K9me1 peptide binding; Potency, µM (titrated, usually from 57.1 µM), without a hit: at the top dose activity, negative = inhibition, most hits filed as inhibitors; hit rate 0.66% among 230,000; AID 485360; further: potency means the concentration at half of the fitted maximal effect; on the % scale 0 is the no-effect control and ±100 the full control effect; nearly all actives have a fitted effect of over 60% in size
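Displacement of a biotinylated histone H3(1-15) peptide monomethylated at Lys9 (75 nM) from L3MBTL1 (50 nM) was measured by AlphaScreen after a 30 min room-temperature compound incubation; cefsulodin titration served as intraplate control.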
BAZ2B inh – inhibitors of human BAZ2B bromodomain | Q9UIF8 | AlphaScreen BAZ2B-H3K14Ac peptide displacement | Potency, µM (top dose mostly 114 µM), inactives show top-dose activity change, negative = inhibition, most hits filed as inhibitors | hit rate 4.4% among 360,000; further: potency means the concentration at half of the fitted maximal effect; on the % scale 0 is the no-effect control and ±100 the full control effect; nearly all actives have a fitted effect of over 60% in size
Target sequence (Q9UIF8 whole entry, looked up): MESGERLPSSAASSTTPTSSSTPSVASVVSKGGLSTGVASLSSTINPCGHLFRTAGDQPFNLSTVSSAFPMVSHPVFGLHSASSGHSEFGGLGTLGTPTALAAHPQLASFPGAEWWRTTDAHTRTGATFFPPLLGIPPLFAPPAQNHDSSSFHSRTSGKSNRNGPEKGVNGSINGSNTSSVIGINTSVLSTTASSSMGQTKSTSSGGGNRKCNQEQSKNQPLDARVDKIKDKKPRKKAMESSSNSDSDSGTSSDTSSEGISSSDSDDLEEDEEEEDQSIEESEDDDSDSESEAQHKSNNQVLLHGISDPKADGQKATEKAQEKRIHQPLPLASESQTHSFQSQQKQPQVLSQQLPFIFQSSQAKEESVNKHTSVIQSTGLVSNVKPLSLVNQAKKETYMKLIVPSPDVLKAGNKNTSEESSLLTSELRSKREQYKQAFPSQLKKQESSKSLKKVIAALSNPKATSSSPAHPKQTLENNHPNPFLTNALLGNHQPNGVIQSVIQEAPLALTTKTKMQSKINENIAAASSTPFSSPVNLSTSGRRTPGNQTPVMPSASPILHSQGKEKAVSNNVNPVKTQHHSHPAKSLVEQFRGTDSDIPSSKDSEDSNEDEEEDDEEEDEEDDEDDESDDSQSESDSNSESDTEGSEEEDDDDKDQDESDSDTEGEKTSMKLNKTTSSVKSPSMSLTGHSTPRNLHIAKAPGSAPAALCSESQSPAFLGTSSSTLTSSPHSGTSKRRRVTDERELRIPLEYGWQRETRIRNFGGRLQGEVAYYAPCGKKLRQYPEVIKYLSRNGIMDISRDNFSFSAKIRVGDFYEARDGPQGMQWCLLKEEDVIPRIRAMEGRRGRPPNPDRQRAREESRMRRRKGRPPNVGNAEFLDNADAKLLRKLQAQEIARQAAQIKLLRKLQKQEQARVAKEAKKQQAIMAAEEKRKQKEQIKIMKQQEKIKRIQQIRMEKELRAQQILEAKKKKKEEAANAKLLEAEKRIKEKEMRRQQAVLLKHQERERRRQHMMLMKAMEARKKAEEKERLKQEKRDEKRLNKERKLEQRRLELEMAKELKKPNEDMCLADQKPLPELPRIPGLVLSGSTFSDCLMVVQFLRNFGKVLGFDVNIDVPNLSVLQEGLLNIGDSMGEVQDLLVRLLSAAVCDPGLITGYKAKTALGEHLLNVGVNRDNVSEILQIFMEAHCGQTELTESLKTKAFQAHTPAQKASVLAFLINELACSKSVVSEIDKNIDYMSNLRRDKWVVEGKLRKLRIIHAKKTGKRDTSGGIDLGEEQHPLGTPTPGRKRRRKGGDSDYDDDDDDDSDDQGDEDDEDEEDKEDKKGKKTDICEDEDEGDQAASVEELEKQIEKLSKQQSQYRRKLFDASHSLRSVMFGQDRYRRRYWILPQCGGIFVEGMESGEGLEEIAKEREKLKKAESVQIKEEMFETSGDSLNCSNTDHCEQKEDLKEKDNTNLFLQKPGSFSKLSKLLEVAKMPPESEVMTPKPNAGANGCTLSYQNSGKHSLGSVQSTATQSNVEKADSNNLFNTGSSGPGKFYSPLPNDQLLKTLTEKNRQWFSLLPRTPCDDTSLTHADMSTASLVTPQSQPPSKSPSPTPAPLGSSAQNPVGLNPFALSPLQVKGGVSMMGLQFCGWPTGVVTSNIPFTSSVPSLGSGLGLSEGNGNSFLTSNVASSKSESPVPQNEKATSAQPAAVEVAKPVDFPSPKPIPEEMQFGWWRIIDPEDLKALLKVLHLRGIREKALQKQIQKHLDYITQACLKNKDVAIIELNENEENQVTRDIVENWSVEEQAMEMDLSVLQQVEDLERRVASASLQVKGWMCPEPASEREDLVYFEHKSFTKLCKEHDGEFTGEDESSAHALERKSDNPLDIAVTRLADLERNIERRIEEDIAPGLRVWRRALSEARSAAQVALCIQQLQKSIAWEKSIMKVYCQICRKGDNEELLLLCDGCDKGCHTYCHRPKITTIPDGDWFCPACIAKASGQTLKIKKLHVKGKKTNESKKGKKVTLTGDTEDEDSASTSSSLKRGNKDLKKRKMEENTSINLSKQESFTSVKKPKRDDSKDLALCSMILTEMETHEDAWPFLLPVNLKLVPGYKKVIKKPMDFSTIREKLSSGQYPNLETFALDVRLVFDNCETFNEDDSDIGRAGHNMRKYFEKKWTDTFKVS
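Multi-concentration screen (max 110 uM) measuring displacement of acetylated histone H3 peptide from BAZ2B by AlphaScreen, using 50 nM protein, 50 nM peptide and 10 ug/mL streptavidin donor plus Ni-chelate acceptor beads.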
PI5P4K alpha inh – PI5P4K alpha (human) kinase inhibition. hit rate 1.2% among 330,000. max response, %. P48426. PI5P4Kalpha enzyme, ADP-Glo luminescence, 60 min; active compounds read low; active means max response of -50% or lower; inconclusive means between -30% and -50%; inactive means -30% or higher; further: value at the top dose of about 77 µM; on the % scale 0 is the no-effect control and ±100 the full control effect
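Human PI5P4Kalpha with substrate in 0.038 M HEPES pH 7.4, 0.28 mM EGTA, 0.1% CHAPS, 5% DMSO; reaction started with 5 microM ATP (final), 60 min at room temperature. ADP formed read by ADP-Glo luminescence.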
G9a block – G9a (human) methyltransferase inhibition; Q96KQ7; G9a H3K9 monomethylation, AlphaScreen, 2 h; Potency, µM (titrated, usually from 102 µM), for inactives: at the highest dose activity, negative = inhibition, actives largely listed as inhibitors; hit rate 8.8% among 350,000; AID 504332; further: potency means the concentration at half of the fitted maximal effect; on the % scale 0 is the no-effect control and ±100 the full control effect; nearly all actives have a fitted effect of over 75% in size
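Using a bead-based AlphaScreen, monomethylated H3K9 product from 2 h room-temperature reactions (G9a 20 nM, peptide 500 nM, SAM 20 uM) was detected with 0.5 ug/mL rabbit anti-H3K9me1 antibody.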
* hit, by the source's call; ? = inconclusive; · = not tested or not shown; ! = repeats disagree; [ ] = another dose, or the depositor's remark. An excerpt weighted towards active compounds, which were near 11% of everything screened. Unless noted, the call rests on the fitted dose curve; in most records, active means well fitted inhibition curve with a large enough effect; inconclusive means small, poorly fitted or top-dose-only effect; inactive means no such curve, though single readings can be large or run the other way.

SMILES	HP1b binding inh	JMJD2A Tudor	L3MBTL1 inh	BAZ2B inh	PI5P4K alpha inh	G9a block
COc1cc2c3cc1Oc1c(OC)c(OC)cc4c1[C@H](Cc1ccc(cc1)Oc1cc(ccc1O)C[C@H]3N(C)CC2)N(C)CC4	-12.4%	?	-0.5%	·	-3.4	·
CC1=CC(=C2C(=O)NC(=S)NC2=O)C=C(C(F)(F)F)N1Cc1ccccc1	58.9%	-6.4%	·	2.8%	-13.8	79.4µM*
O=C1NC(=O)N(CC2CCCO2)C(=O)/C1=C/c1cccs1 (stereo unspecified)	28.3%	-25.7%	-29.4%	-4.1%	?	8.3%[12.7 µM]
CN(C)CC1CCCCC1OC(=O)Cc1ccc(Cl)c([N+](=O)[O-])c1 (stereo unspecified)	?	14.1µM*	·	?	-10.0	?
CC(C)n1c(=O)c(C=Nc2ccc(S(N)(=O)=O)cc2)c(O)n(Cc2ccco2)c1=O	1.8%	-21.1%	-10.4%	?	-28.3	?
CCOc1ccccc1NC(=O)CCn1cccc1	7.9%	-16.6%	·	·	2.8	?
COc1cccc(C(=O)c2cn(CC(=O)Nc3cc(Cl)c(OC)cc3OC)c3nc(C)ccc3c2=O)c1	79.0%	-14.6%	·	5.2%	·	8.1%[59 µM]
COc1cc(CNCCc2c[nH]c3ccccc23)cc(OC)c1	?	3.55µM*	·	50.1µM*	-0.7	31.6µM*
O=C(N/N=C/c1c(O)n(CCc2ccccc2)c(=O)[nH]c1=O)c1ccccc1	39.5%	-35.1%	-1.1%	79.4µM*	-76.7*	·
NC(=O)c1sc2nc3c(c(-c4cccs4)c2c1N)CCCC3	·	·	2.6%	-26.1%	·	22.4µM*
NCCCC[C@H](NC(=O)[C@H](Cc1ccccc1)NC(=O)[C@H](CCCN=C(N)N)NC(=O)[C@@H](N)Cc1ccc(O)cc1)C(N)=O	·	·	·	·	·	21.8%[59 µM]
COC(=O)COc1ccc(/C=C2\C(=O)NC(=S)N(c3ccc(C)cc3)C2=O)cc1OC	16.8%	?	·	-30.5%	-53.5*	11.2µM*
CC(C)(C)NS(=O)(=O)c1ccc(OCC(=O)N2CCN(Cc3ccccc3)CC2)cc1	1.4%	-14.4%	-3.7%	-16.8%	-5.0	-24.8%
NC(=O)CN1CC(O)CC1=O (stereo unspecified)	·	·	·	·	·	1.2%[59 µM]
NC[C@@H]1O[C@H](O[C@H]2[C@@H](O)[C@H](O[C@@H]3[C@@H](O)[C@H](N)C[C@H](N)[C@H]3O[C@H]3O[C@H](CO)[C@@H](O)[C@H](O)[C@H]3N)O[C@@H]2CO)[C@H](N)[C@@H](O)[C@@H]1O	·	·	·	2.8%	·	9.1%[59 µM]
Cc1cc(/C=C2\C(=O)NC(=O)N(C)C2=O)c(C)n1-c1ccc2c(c1)OCO2	19.0%	-31.9%	-12.0%	?	?	-49.7%
O=[N+]([O-])c1cccnc1N1CCCNCC1	9.8%	-16.8%	·	-3.4%	-2.8	44.7µM*
Cc1cc(N(CCCl)CCCl)ccc1C=Cc1ccncn1	116.9%	29.7%	·	·	0.8	·
Cc1ccc(-n2c(O)c(/C=C3/C(c4ccccc4)=Nc4ccccc43)c(=O)[nH]c2=O)cc1	-30.5%	?	-8.9%	?	-15.8	35.5µM*
CCN1CCN(Cc2cccc(Oc3ccccc3)c2)CC1	?	3.16µM*	·	31.6µM*	·	3.55µM*
Cn1c(=O)c2c(nc(N/N=C/c3c(O)n(-c4ccccc4)c(=S)[nH]c3=O)n2C)n(C)c1=O	-2.3%	?	9.0%	-10.5%	1.4	-6.4%[59 µM]
O=C(CN1C(=O)S/C(=C\C=C\c2ccccc2)C1=O)Nc1ccccc1C(=O)O	-2.8%[57 µM]	-17.8%	-11.9%	-33.2%	-67.2*	?
CCOc1cc(C=C2C(=O)NC(=O)NC2=O)cc([N+](=O)[O-])c1O	·	·	?	56.2µM*	·	·
c1ccc(CN2CCc3nc4ccccc4cc3C2)cc1	21.0%	-17.1%	·	-16.8%	1.7	10.4%
Cc1ccc2c(c1Cl)NC(C(=O)O)C1CC(Sc3ccccc3[N+](=O)[O-])C(Cl)C21 (stereo unspecified)	?	56.2µM*	·	14.1µM*	?	·
SMILES	HP1b binding inh	JMJD2A Tudor	L3MBTL1 inh	BAZ2B inh	PI5P4K alpha inh	G9a block
CCCn1cc2c3c(cccc31)C1CC(C)CN(C)C1C2 (stereo unspecified)	·	·	·	-24.7%	·	?
CN1C(=O)C(Cc2ccc(OCc3ccccc3)cc2)C(=O)N(C)C1=O	45.6%	-12.4%	·	-19.9%	-6.4	79.4µM*
CC(=O)OO	·	·	·	·	·	26.4%[59 µM]
CCC(C)N=Cc1c(O)n(-c2ccccc2)c(=O)[nH]c1=O (stereo unspecified)	-24.1%	-23.2%	·	5.8%	·	10µM*
CCN(CC)C(=O)CN1CCN(c2ccccc2F)CC1	?	8.91µM*	-6.9%	?	·	31.6µM*
Cc1ccc(N=Nc2cc(C)ccc2N)cc1	?	?	14.1µM*	7.94µM*	1.1	·
O=C(Nc1cccnc1)C1CCN(S(=O)(=O)c2cccs2)CC1	17.5%	-17.4%	9.2%	1.5%	-10.1	16.5%
CN1C(=O)C(=Cc2sc(=O)n(-c3ccccc3)c2N2CCCCC2)C(=O)N(C)C1=O	23.2%	-17.6%	-10.9%	?	1.2	50.1µM*
CSc1ccc(CN2CCN(C(=O)COc3ccc(C)cc3)CC2)cc1	?	8.91µM*	11.1%	56.2µM*	2.7	10µM*
Cc1oc(-c2ccccc2Cl)nc1CN1C(=O)CN=C(c2ccccc2)c2ccccc21	4.3%	?	-2.1%	?	2.1	39.8µM*
Cc1ccc(OCC(=O)N2CCN(CCc3ccncc3)CC2)cc1	23.6%	-12.6%	·	-5.8%	·	-22.6%[59 µM]
COC(=O)c1cn(S(=O)(=O)c2ccccc2)c2ccccc12	56.3%	40.6%	·	18.7%	20.8	?
c1cncc(CNC2CCCC2)c1	39.0%	?	6.8%	?	-0.6	7.7%[0.501 µM]
Oc1cccc(Nc2ncnc3sc4c(c23)CCCC4)c1	-1.0%[57 µM]	89.1µM*	·	-1.8%	·	-29.9%[59 µM]
COc1ccc(CN2C(=O)NC(=O)/C(=C/c3ccoc3)C2=O)cc1	22.4µM*	56.2µM*	?	50.1µM*	-71.1*	17.8µM*
COc1ccc(C[C@@H]2NC[C@H](O)[C@@H]2OC(C)=O)cc1	·	·	·	·	·	10.5%[21.5 µM]
O=c1c2ccccc2nc(CN2CCCCCC2)n1-c1ccc(F)cc1	24.5%	-21.6%	-5.8%	0.3%	·	28.2µM*
C[N+]1(C)CCCCC1COC(=O)C(O)(c1ccccc1)c1ccccc1 (stereo unspecified)	·	·	·	·	·	-15.8%[12.7 µM]
CCC(C)n1c(O)c(C=NCCc2ccccc2)c(=O)[nH]c1=S (stereo unspecified)	31.9%	-26.8%	-4.9%	-26.2%	-10.0	9.5%
CN(CCc1ccccc1)Cc1ccccc1[N+](=O)[O-]	50.1%	-9.1%	·	?	4.5	?
